system: T1, YANK2; conditions: concentration: 1 μM, replicates: in singlicate; n = 1
T1 construct: gene STK32B
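Note: KINOMEscan kinase panel screen.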

Row | Structure (SMILES) | %Inh
1 | O=C(NCCNc1ccnc(Nc2ccc(F)cc2)n1)Nc1ccc2c(c1)OCO2 [GSK1379882] | 1%
2 | O=C(NCc1cccs1)c1cc(C(=O)c2c(Cl)cccc2Cl)c[nH]1 [GW823670] | 0%
3 | Cc1ccc(-c2ccc3c(ccc4sc5c(c43)NC[C@@H](C)N=C5N(C)C)n2)cn1 | 0%
4 | Cc1cc(Nc2nc(-c3cccc(C)n3)nc3ccccc23)ccn1 [GW872411] | 0%
5 | Nc1nc(-c2ccccc2F)c(-c2ccnc3ccccc23)s1 [GW560459] | 8%
6 | COc1ccc(-c2cc3c(C)nc(N)nc3n([C@H]3CC[C@H](O)CC3)c2=O)cn1 | 0%
7 | OCCCNc1nccc(-c2c(-c3cccc(C(F)(F)F)c3)nn3cc(C(F)(F)F)ccc23)n1 [GW630813] | 0%
8 | CN(C)c1cc(-c2ccc3c(N)n[nH]c3c2)nc(N)n1 [GSK2219329] | 0%
9 | Cl.c1ccc(Cn2cnc3cc(Nc4ncnc5ccccc45)ccc32)cc1 [GW272142] | 0%
10 | Cc1cccc(-c2cc(-c3c[nH]nc3-c3ccccn3)ccn2)c1 [GW679395] | 0%
11 | CCC(=O)c1c(-c2ccccc2)c2cc(Cl)ccc2c(=O)n1Cc1cc(S(C)(=O)=O)n(CCC(C)(C)O)n1 | 13%
12 | Cc1nnc(-c2ccc(C)c(-c3ccc(C(=O)O)cc3)c2)o1 [GW608005] | 0%
13 | COc1cc2nccc(Nc3ccc(OCc4ccc(NC(C)=O)cc4)cc3)c2cc1OC.Cl [GW440135] | 4%
14 | COC(=O)c1c(-c2ccccc2)c2cc(Br)ccc2c(=O)n1Cc1ccc(NC(=O)CCC(=O)O)cc1 | 21%
15 | Cc1nc(N(C)[C@H]2CN(C(=O)CC#N)CC[C@H]2C)c2cc[nH]c2n1 | 0%
16 | COc1cc2ncn(-c3cc(OCc4ccncc4)c(C(N)=O)s3)c2cc1OC [GSK336313] | 0%
17 | CCC(=O)c1c(-c2ccccc2)c2cc(Cl)ccc2c(=O)n1Cc1cc(S(C)(=O)=O)n(CC(N)=O)n1 | 0%
18 | CCS(=O)c1ccc(-c2coc3ccc(-c4nnc(C)o4)cc23)cc1 (stereo not drawn) | 11%

Row | Structure (SMILES) | %Inh
19 | COc1ccc(-c2cc3c(C)nc(N)nc3n([C@H]3CC[C@H](OCCO)CC3)c2=O)cn1 | 0%
20 | CC(C)(C)c1ccc(C(=O)Nc2cn3cc(-c4ccccc4)ccc3n2)cc1 | 0%
21 | COc1cc(Nc2nccc(N3CCC(NC(=O)C4COc5ccccc5O4)C3)n2)cc(OC)c1OC (stereo not drawn) [GSK1379761] | 0%
22 | CN1C(=O)C(Nc2ccccc2)=C(c2ccccc2)C1=O [SB-300079] | 2%
23 | COc1ccc(-n2cnc3c(N)ncnc32)cc1 [SKF-97236] | 10%
24 | CCc1ccc(-c2ccc3c(c2)-c2nn(C)cc2S(=O)(=O)N3C)cc1 | 12%
25 | Cc1ccc(Oc2ccc(Nc3ncnc4cc[nH]c34)cc2C)cn1 | 22%
26 | O=C(Nc1n[nH]c2nc(-c3ccccc3)c(Br)cc12)C1CC1 [SB-708998] | 10%
27 | Cc1ccccc1COc1cc(-n2cnc3cc(Cl)ccc32)sc1C(N)=O [GW813349] | 2%
28 | COc1cc(OC)cc(-c2cc3cnc(N)nc3nc2NC(=O)NC(C)(C)C)c1 | 19%
29 | COc1cc(Nc2nccc(N3CCC(NC(=O)C(C)c4ccc(Cl)cc4)C3)n2)cc(OC)c1OC (stereo not drawn) [GSK1379757] | 0%
30 | CCCC(=O)Nc1n[nH]c2ncc(-c3cccc4ccccc34)cc12 [SB-642057] | 6%
31 | COc1ccc(-c2coc3ccc(-c4nnc(SCc5cccc(C#N)c5)o4)cc23)cc1 | 12%
32 | Cc1nnc(-c2ccc3ncn(-c4ccc(S(C)=O)cc4)c3c2)o1 (stereo not drawn) | 0%
33 | O=C1NC(=O)C(c2ccccc2)=C1Nc1cccc(O)c1 [SB-390534] | 0%
34 | Nc1ncnc2c1ncn2-c1cccc2ccccc12 [SKF-97184] | 80%
35 | COc1ccc(Nc2nccc(N3CCC(NS(=O)(=O)c4ccc(NC(C)=O)cc4)C3)n2)cc1 (stereo not drawn) [GSK1379729] | 3%
36 | COc1cc2ncn(-c3cc(OCc4ccc(S(C)(=O)=O)cc4)c(C(N)=O)s3)c2cc1OC [GW869979] | 0%

system: T2, YANK3; conditions: concentration: 1 μM, replicates: in singlicate; n = 1
T2 construct: gene STK32C

Row | Structure (SMILES) | %Inh
37 | O=C(NCCNc1ccnc(Nc2ccc(F)cc2)n1)Nc1ccc2c(c1)OCO2 [GSK1379882] | 0%
38 | O=C(NCc1cccs1)c1cc(C(=O)c2c(Cl)cccc2Cl)c[nH]1 [GW823670] | 0%
39 | Cc1ccc(-c2ccc3c(ccc4sc5c(c43)NC[C@@H](C)N=C5N(C)C)n2)cn1 | 0%
40 | Cc1cc(Nc2nc(-c3cccc(C)n3)nc3ccccc23)ccn1 [GW872411] | 0%
41 | Nc1nc(-c2ccccc2F)c(-c2ccnc3ccccc23)s1 [GW560459] | 0%
42 | COc1ccc(-c2cc3c(C)nc(N)nc3n([C@H]3CC[C@H](O)CC3)c2=O)cn1 | 0%
43 | OCCCNc1nccc(-c2c(-c3cccc(C(F)(F)F)c3)nn3cc(C(F)(F)F)ccc23)n1 [GW630813] | 0%
44 | CN(C)c1cc(-c2ccc3c(N)n[nH]c3c2)nc(N)n1 [GSK2219329] | 0%
45 | Cl.c1ccc(Cn2cnc3cc(Nc4ncnc5ccccc45)ccc32)cc1 [GW272142] | 18%
46 | Cc1cccc(-c2cc(-c3c[nH]nc3-c3ccccn3)ccn2)c1 [GW679395] | 15%
47 | CCC(=O)c1c(-c2ccccc2)c2cc(Cl)ccc2c(=O)n1Cc1cc(S(C)(=O)=O)n(CCC(C)(C)O)n1 | 23%
48 | Cc1nnc(-c2ccc(C)c(-c3ccc(C(=O)O)cc3)c2)o1 [GW608005] | 9%
49 | COc1cc2nccc(Nc3ccc(OCc4ccc(NC(C)=O)cc4)cc3)c2cc1OC.Cl [GW440135] | 0%
50 | COC(=O)c1c(-c2ccccc2)c2cc(Br)ccc2c(=O)n1Cc1ccc(NC(=O)CCC(=O)O)cc1 | 0%
51 | Cc1nc(N(C)[C@H]2CN(C(=O)CC#N)CC[C@H]2C)c2cc[nH]c2n1 | 6%
52 | COc1cc2ncn(-c3cc(OCc4ccncc4)c(C(N)=O)s3)c2cc1OC [GSK336313] | 4%
53 | CCC(=O)c1c(-c2ccccc2)c2cc(Cl)ccc2c(=O)n1Cc1cc(S(C)(=O)=O)n(CC(N)=O)n1 | 0%
54 | CCS(=O)c1ccc(-c2coc3ccc(-c4nnc(C)o4)cc23)cc1 (stereo not drawn) | 0%

Row | Structure (SMILES) | %Inh
55 | COc1ccc(-c2cc3c(C)nc(N)nc3n([C@H]3CC[C@H](OCCO)CC3)c2=O)cn1 | 0%
56 | CC(C)(C)c1ccc(C(=O)Nc2cn3cc(-c4ccccc4)ccc3n2)cc1 | 0%
57 | COc1cc(Nc2nccc(N3CCC(NC(=O)C4COc5ccccc5O4)C3)n2)cc(OC)c1OC (stereo not drawn) [GSK1379761] | 19%
58 | CN1C(=O)C(Nc2ccccc2)=C(c2ccccc2)C1=O [SB-300079] | 0%
59 | COc1ccc(-n2cnc3c(N)ncnc32)cc1 [SKF-97236] | 0%
60 | CCc1ccc(-c2ccc3c(c2)-c2nn(C)cc2S(=O)(=O)N3C)cc1 | 0%
61 | Cc1ccc(Oc2ccc(Nc3ncnc4cc[nH]c34)cc2C)cn1 | 11%
62 | O=C(Nc1n[nH]c2nc(-c3ccccc3)c(Br)cc12)C1CC1 [SB-708998] | 11%
63 | Cc1ccccc1COc1cc(-n2cnc3cc(Cl)ccc32)sc1C(N)=O [GW813349] | 35%
64 | COc1cc(OC)cc(-c2cc3cnc(N)nc3nc2NC(=O)NC(C)(C)C)c1 | 0%
65 | COc1cc(Nc2nccc(N3CCC(NC(=O)C(C)c4ccc(Cl)cc4)C3)n2)cc(OC)c1OC (stereo not drawn) [GSK1379757] | 0%
66 | CCCC(=O)Nc1n[nH]c2ncc(-c3cccc4ccccc34)cc12 [SB-642057] | 42%
67 | COc1ccc(-c2coc3ccc(-c4nnc(SCc5cccc(C#N)c5)o4)cc23)cc1 | 11%
68 | Cc1nnc(-c2ccc3ncn(-c4ccc(S(C)=O)cc4)c3c2)o1 (stereo not drawn) | 4%
69 | O=C1NC(=O)C(c2ccccc2)=C1Nc1cccc(O)c1 [SB-390534] | 0%
70 | Nc1ncnc2c1ncn2-c1cccc2ccccc12 [SKF-97184] | 4%
71 | COc1ccc(Nc2nccc(N3CCC(NS(=O)(=O)c4ccc(NC(C)=O)cc4)C3)n2)cc1 (stereo not drawn) [GSK1379729] | 0%
72 | COc1cc2ncn(-c3cc(OCc4ccc(S(C)(=O)=O)cc4)c(C(N)=O)s3)c2cc1OC [GW869979] | 0%
